# Several values for one entry are separate records, joined by “and”; a condition that tells them apart may be missing. Identical values can stand only once. Activity calls are given as the source filed them. Unless noted, no stated cut-off is given here; in the data, active means inhibition above about 80%; inactive means the rest.
# How the values were obtained:
# [1] = hESC survival regulators, cell-based (AID 493140; call rule not given here;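 further: cells exposed to compounds for four days before counting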); settings: human embryonic stem cell survival screen; stronger effect = higher value
# [2] = liver-stage malaria parasite growth inhibition, primary screen, cell-based, HepG2, luciferase luminescence, HepG2 viability (AID 624349; in the data active means parasite load remaining mostly below about 12%, no sharp cut-off; inactive means mostly above about 10%;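 further: 100% = mean of DMSO negative control wells on the same plate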); settings: P. berghei liver stage in HepG2, luciferase luminescence, concentration not given here; parasite load remaining: stronger effect = lower value; viability: measured here: HepG2 viability without parasites
# [3] = sensitizers of A549 cells to miR-34 induction, primary screen, imaging, A549 dox-inducible miR-34, nuclei and caspase counts (AID 1347080;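 active means compounds whose cell count with miR-34 switched on is under 0.7 times the count with it off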); settings: A549 miR-34 inducible, Hoechst nuclei count, 48 h
# [4] = survival rescue of mitochondrial mutant cells in low glucose, primary screen, MELAS cybrids, Rieske KO mouse fibroblasts, CellTiter-Glo (AID 1508586;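 active means mean z-score across replicates of 1.96 or higher in either the MELAS or the Rieske mutant cell line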;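 further: z relative to plate mean and SD of compound and empty wells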)
# [5] = LFS_MB_P medulloblastoma growth inhibition, cell-based, chromothripsis tumors, cisplatin or BGB combos (AID 1671449); settings: LFS_MB_P medulloblastoma cells;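 further: cells exposed for 96 hours; 0% = vehicle DMSO and 100% = killing by high DMSO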
# [6] = HDN33 neuroblastoma growth inhibition, cell-based, chromothripsis tumors, cisplatin or BGB combos (AID 1671450); settings: HDN33 neuroblastoma cells, stronger effect = higher value;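 further: cells exposed to compound for four days; 0% = vehicle DMSO and 100% = cell killing by high DMSO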
# [7] = ICB984 medulloblastoma cell growth inhibition, synergistic combos for chromothripsis tumors, cisplatin or BGB combos (AID 1671451; call rule not given here;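 further: cells exposed for 96 hours before readout; 0% = vehicle DMSO and 100% = killing by high DMSO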); settings: ICB984 medulloblastoma cells, drug combinations, stronger effect = higher value
# [8] = LFS_MB_1R medulloblastoma cell growth inhibition, synergistic combos for chromothripsis tumors, cisplatin or BGB combos (AID 1671452); settings: LFS_MB_1R medulloblastoma cells, stronger effect = higher value;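 further: cells exposed for 96 hours before readout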
# [9] = HTB85 osteosarcoma cell growth inhibition, synergistic combos for chromothripsis tumors, BGB or cisplatin IC20 combos (AID 1671453); settings: HTB85 osteosarcoma cells, drug combinations, stronger effect = higher value;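 further: cells exposed for 96 hours before readout; 0% = vehicle DMSO and 100% = high DMSO killing control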
# [10] = CRL2098 osteosarcoma cell growth inhibition, synergistic combos for chromothripsis tumors, BGB or cisplatin IC20 combos (AID 1671454); settings: CRL2098 osteosarcoma cells, drug combinations, stronger effect = higher value;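 further: cells exposed for 96 h before readout; 0% = vehicle DMSO and 100% = killing by high DMSO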
# [11] = HD-MB03 medulloblastoma cell growth inhibition, synergistic combos for chromothripsis tumors, BGB or cisplatin IC20 combos (AID 1671455; in the data active means inhibition above about 83%;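 further: 0% = vehicle DMSO and 100% = high DMSO as cytotoxic control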); settings: HD-MB03 medulloblastoma cells, stronger effect = higher value
# [12] = UWB1.289 ovarian carcinoma cell growth inhibition, synergistic combos for chromothripsis tumors, BGB or cisplatin combos (AID 1671456); settings: UWB1.289 ovarian carcinoma cells, stronger effect = higher value;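 further: cells exposed to compound for four days; 0% = vehicle DMSO and 100% = killing by high DMSO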
# [13] = LFS_MB_2R medulloblastoma cell growth inhibition, synergistic combos for chromothripsis tumors, cisplatin combos (AID 1671457); settings: LFS_MB_2R medulloblastoma cells, stronger effect = higher value;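 further: cells exposed to compound for four days before readout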
# [14] = MDA-MB-436 breast carcinoma cell growth inhibition, synergistic combos for chromothripsis tumors, BGB or cisplatin combos (AID 1671458; call rule not given here;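 further: cells exposed for 96 hours; 0% = vehicle DMSO and 100% = killing by high DMSO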); settings: MDA-MB-436 breast carcinoma growth inhibition, drug combinations, stronger effect = higher value
# [15] = UWB1.289_BRCA1 ovarian cancer growth, cell-based, BGB or cisplatin combinations (AID 1671459); settings: UWB1.289 BRCA1 ovarian carcinoma, drug combinations, stronger effect = higher value
# [16] = human astrocyte viability loss, single and combined drugs, cytotoxicity control for chromothriptic childhood tumor combination screen, cell-based, BGB or cisplatin IC20 combos (AID 1671460); settings: Human astrocytes, drug combinations, stronger effect = higher value;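 further: cells exposed to compounds for 96 hours before viability readout; 0% = vehicle and 100% = killing control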
# [17] = growth inhibition of BT084 medulloblastoma cells, cell-based, ICGC_MB145, cisplatin and BGB IC40 combos (AID 1671461); settings: drug combinations, stronger effect = higher value;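 further: cells exposed to drugs for 96 hours; 0% = vehicle DMSO and 100% = high DMSO full killing control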
# [18] = growth inhibition of RCMB18 medulloblastoma cells, cell-based, cisplatin and BGB IC40 combos (AID 1671462); settings: stronger effect = higher value;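 further: cells exposed to compound for four days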
# [19] = growth inhibition of CRL1545 osteosarcoma cells, cell-based, cisplatin and BGB IC20 combos (AID 1671464); settings: stronger effect = higher value;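 further: cells exposed to compound for 96 hours before readout; 0% = vehicle DMSO and 100% = high DMSO killing control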
# [20] = measured here: combination with BGB IC40, at 0.05 µM
# [21] = measured here: with BGB IC20 combination, at 0.5 µM
# [22] = measured here: with cisplatin IC20 combination, at 0.5 µM
# [23] = measured here: combination with cisplatin, at 0.5 µM
# [24] = measured here: combination with cisplatin, at 5 µM
compound,measurement,setting,value
Nc1nc2n[nH]nc2c(=O)[nH]1,survival,[1],1.83 (inactive)
same,parasite load remaining,[2],236% (inactive) and 549% (inactive)
same,viability,[2],41.1% and 96.1%
same,fold change,"[3]; stronger effect = lower value, cell number ratio, induced over uninduced",0.89 (inactive) and 0.844 (inactive)
same,fold change,[3]; measured here: relative caspase fold change +Dox/-Dox,1.24 and 2.05
same,cell count,"[3]; measured here: total cells with miR-34 induction, stronger effect = lower value",3000 and 5470
same,cell count,[3]; measured here: total cells without miR-34 induction,3360 and 6490
same,z-score,"[4]; MELAS cybrid survival, CellTiter-Glo 48 h, stronger effect = higher value",-0.244 (inactive) and -0.54 (inactive)
same,z-score,"[4]; Rieske KO mouse fibroblast survival, CellTiter-Glo 72 h",-0.138 and -0.665
same,inhibition,"[5]; at 0.5 µM, stronger effect = higher value",-21.3% (inactive)
same,inhibition,"[5]; measured here: combination with BGB IC20, at 0.005 µM",-4.53%
same,inhibition,"[5]; measured here: combination with BGB IC40, at 0.005 µM",-37%
same,inhibition,[5]; [20],-34.6%
same,inhibition,"[5]; measured here: combination with cisplatin, at 0.5 µM, stronger effect = higher value",-31.1%
same,inhibition,"[5]; measured here: combination with cisplatin, at 5 µM, stronger effect = higher value",8.39%
same,inhibition,"[6]; BGB combo, at 5 µM",20.7%
same,inhibition,[6]; at 0.5 µM,-10.2% (inactive)
same,inhibition,"[6]; cisplatin combo, at 5 µM",6.45%
same,inhibition,[6]; [21],-12.8%
same,inhibition,[6]; [22],-5.82%
same,inhibition,"[6]; single agent, at 5 µM",42.1%
same,inhibition,"[7]; BGB IC20 combo, at 0.005 µM",-1.82%
same,inhibition,"[7]; BGB IC40 combo, at 0.005 µM",-9.06%
same,inhibition,"[7]; BGB IC40 combo, at 0.05 µM",29.3%
same,inhibition,[7]; at 0.5 µM,-25% (inactive)
same,inhibition,"[7]; cisplatin combo, at 0.05 µM",27.3%
same,inhibition,"[7]; cisplatin combo, at 0.5 µM",-32.9%
same,inhibition,"[7]; cisplatin combo, at 5 µM",-42%
same,inhibition,"[7]; measured here: 5 uM single agent, at 5 µM",-12.8%
same,inhibition,[8]; at 0.5 µM,-9.31% (inactive)
same,inhibition,[8]; [20],-15.8%
same,inhibition,[8]; [23],-8.27%
same,inhibition,[8]; [24],12.9%
same,inhibition,[9]; at 0.5 µM,-22.9% (inactive)
same,inhibition,"[9]; measured here: with BGB IC20, at 0.5 µM",-34.4%
same,inhibition,"[9]; measured here: with BGB IC20, at 5 µM",1.91%
same,inhibition,"[9]; measured here: with cisplatin IC20, at 0.5 µM",-27.1%
same,inhibition,"[9]; measured here: with cisplatin IC20, at 5 µM",-19.1%
same,inhibition,"[9]; single agent, at 5 µM",1.86%
same,inhibition,[10]; at 0.5 µM,-27.1% (inactive)
same,inhibition,"[10]; measured here: combination with BGB at IC20, at 0.5 µM",-20.7%
same,inhibition,"[10]; measured here: combination with cisplatin at IC20, at 0.5 µM",-21.9%
same,inhibition,[11]; at 0.5 µM,19.3% (inactive)
same,inhibition,"[11]; measured here: combo with BGB at IC20, at 0.5 µM",16.1%
same,inhibition,"[11]; measured here: combo with cisplatin at IC20, at 0.5 µM",19.7%
same,inhibition,[12]; at 0.5 µM,32.6% (inactive)
same,inhibition,"[12]; measured here: inhibition with BGB combination, at 0.05 µM",-18.7%
same,inhibition,"[12]; measured here: inhibition with cisplatin combination, at 0.05 µM",7.62%
same,inhibition,[13]; at 0.5 µM,-9.15% (inactive)
same,inhibition,[13]; [23],-13.8%
same,inhibition,[13]; [24],-35.4%
same,inhibition,[14]; at 0.5 µM,-11.4% (inactive)
same,inhibition,"[14]; measured here: BGB combination, at 0.5 µM",-12.2%
same,inhibition,"[14]; measured here: BGB combination, at 5 µM",-5.12%
same,inhibition,"[14]; measured here: cisplatin combination, at 0.5 µM",-17.5%
same,inhibition,"[14]; measured here: cisplatin combination, at 5 µM",11.7%
same,inhibition,"[15]; BGB combination, concentration series, at 5 µM",85.1%
same,inhibition,[15]; at 0.5 µM,38.3% (inactive)
same,inhibition,"[15]; cisplatin combination, concentration series, at 5 µM",92.1%
same,inhibition,[16]; at 0.5 µM,3.68% (inactive)
same,inhibition,"[16]; measured here: combo with BGB IC20, at 0.5 µM",0.254%
same,inhibition,"[16]; measured here: combo with cisplatin IC20, at 0.5 µM",6.71%
same,inhibition,[17]; at 0.5 µM,-32% (inactive)
same,inhibition,"[17]; cisplatin combination, at 0.5 µM",-3.22%
same,inhibition,"[17]; cisplatin combination, at 5 µM",22.6%
same,inhibition,"[17]; measured here: BGB IC40 combination 0.05 uM, at 0.05 µM",-14%
same,inhibition,"[17]; single agent, at 5 µM",6.12%
same,inhibition,[18]; at 0.5 µM,-14.7% (inactive)
same,inhibition,"[18]; cisplatin combo, at 5 µM",33.1%
same,inhibition,"[18]; measured here: BGB IC40 combination, at 0.05 µM",-43.3%
same,inhibition,[18]; [23],3.47%
same,inhibition,"[18]; single agent, at 5 µM",22.1%
same,inhibition,[19]; at 0.5 µM,-20.1% (inactive)
same,inhibition,[19]; [21],-2.71%
same,inhibition,[19]; [22],-31.6%
same,inhibition,"[19]; single agent, at 0.05 µM",-28.1%
same,inhibition,"[19]; single agent, at 5 µM",32.5%

# Source: PubChem BioAssay
